Experiment [1] has as its target Mitogen-activated protein kinase 10 (Mus musculus) (UniProt Q61831). Kind of experiment: JNK3 AlphaScreen Assay (AID 530; active = well fitted curve in either direction with a large enough effect, not every such curve was filed as active;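 note: kinase came from lysate of stimulated human HepG2 cells; signal reports phosphorylation of biotinylated GST-cJun 1-79 at Ser73 with 10 µM ATP; % is set by controls: 0 for no effect and ±100 for the full control effect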). The method, boiled down:
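Activity was read by AlphaScreen after JNK3-containing HepG2 lysate (cytokine pre-activated) phosphorylated biotinylated GST-cJun with 10 uM ATP at room temperature. Phospho-Ser73 cJun antibody with Protein-A acceptor beads provided detection.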

Experiment [2] can be described thus: Cell Viability - SH-SY5Y (AID 544).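 Note: cells exposed to compound for 40 hours; nearly all actives have a fitted effect of over 55% in size.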 Note: potency is the fitted concentration of half-maximal effect. Particulars: SH-SY5Y neuroblastoma cell viability; viability change, negative = cytotoxic: at 92.2 µM (top of the series). The method in brief:
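Cells were plated at 1500 per well and allowed 5 hr at 37 °C. Compounds were added across a concentration range and incubated 40 hr at 37 °C. CellTiter-Glo was added for 20 min at room temperature before luminescence reading.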

Experiment [3] can be described thus: Cellular Toxicity (caspase-3) HUV-EC-C (AID 656). The method in brief:
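Read-out: luminescence proportional to caspase 3/7 activity, measured 20 min after adding Caspase-Glo 3/7 reagent. Cells (HUV-EC-C) had received compound for 16 hr at 37°C. Increases relative to DMSO and 100 uM tamoxifen gave concentration-response AC50 values.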

Experiment [4] in a line: Cellular Toxicity (caspase-3) Hek293 (AID 664).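 Note: cells exposed to compound for 16 h at 37 °C before readout.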 Particulars: HEK293 caspase-3 activation, DMSO = 0%, 100 µM tamoxifen = 100%; at 92.2 µM (top of the series). The method in brief:
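qHTS, HEK293 (human embryonic kidney), 16 h cpd exposure in complete medium. Caspase-3/7 activation = luminescence increase; normalized to DMSO/100 uM tamoxifen; Hill-fit AC50.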

The nature of experiment [5]: Cell Viability - LYMP1-003 - Assay at 40 hr (AID 964). Note: % is set by controls: 0 for no effect and ±100 for the full control effect; nearly all actives have a fitted effect of over 60% in size. The method, boiled down:
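Luminescent ATP signal (CellTiter-Glo) served as the viability read-out after 40 hr compound treatment of human lymphoblastoid LYMP1-003 cells at 37 C. Decreases in ATP were fitted with the Hill equation to give AC50.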

The nature of experiment [6]: Cell Viability - LYMP2-013 (AID 970). Note: nearly all actives have a fitted effect of over 55% in size. Note: potency is the fitted concentration of half-maximal effect. The method, boiled down: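 Cytotoxicity is scored as a concentration-dependent drop in intracellular ATP in human lymphoblastoid cells after 24 hr compound exposure at 37 C. ATP is quantified by luciferase luminescence, and AC50 values come from Hill-equation modeling.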
Experiment [7] in a line: Cell Viability - LYMP2-019 (AID 973). Note: nearly all actives have a fitted effect of over 55% in size. Note: potency is the fitted concentration of half-maximal effect. The method in brief: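 Cytotoxicity is scored as a concentration-dependent drop in cellular ATP after cells (2500/well) receive compound for 24 hr at 37 C. Tetraoctylammonium bromide serves as positive control.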
A short description of experiment [8]: Cell Viability - LYMP2-002 (AID 977).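 Note: compound exposure lasted 24 h at 37 °C; plate controls were DMSO only for no effect and 92 µM tetraoctylammonium bromide for full effect.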 The method in brief: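 Human lymphoblastoid cells, 2500/well, complete medium; 5 h 37 C settle; compound 24 h 37 C; CellTiter-Glo, 30 min RT; luminescence. Decrease in ATP = cytotoxicity; AC50 via Hill equation.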
A short description of experiment [9]: Cell Viability - LYMP2-008 (AID 980). Note: nearly all actives have a fitted effect of over 60% in size. Note: potency is the fitted concentration of half-maximal effect. The method in brief:
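Cells seeded at 2500/well and rested 5 hr at 37 C; compounds added over a concentration range and incubated 24 hr at 37 C; CellTiter-Glo added, 30 min at room temperature; luminescence read and AC50 fitted with Hill model.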

Experiment [10] can be described thus: Cell Viability - LYMP2-010 (AID 981).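 Note: cells exposed to compound for 24 hours at 37 °C; nearly all actives have a fitted effect of over 55% in size.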 Note: potency is the fitted concentration of half-maximal effect. The method, boiled down:
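Steps: seed 2500 LYMP2-010 cells per well; incubate 5 hr at 37 C; add compound; incubate 24 hr at 37 C; add CellTiter-Glo, wait 30 min at room temperature; read luminescence. Concentration-response fitted to Hill equation for AC50.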

Experiment [11] can be described thus: Cell Viability - LYMP2-016 (AID 984). Note: potency is the fitted concentration of half-maximal effect. The method in brief: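 Acute toxicity in a Coriell human lymphoblastoid line is scored as loss of intracellular ATP over 24 h of treatment in complete medium. CellTiter-Glo signal is fitted across concentrations with the Hill equation to give AC50.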
The nature of experiment [12]: Cell Viability - LYMP2-020 (AID 986). Note: nearly all actives have a fitted effect of over 55% in size. Note: potency is the fitted concentration of half-maximal effect. The method, boiled down:
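Seed 2500 cells per well and incubate 5 hr at 37 C. Add compounds at a concentration series and incubate 24 hr at 37 C. Add CellTiter-Glo, wait 30 min at RT, read luminescence, and fit a Hill curve for AC50.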

The nature of experiment [13]: Cell Viability - LYMP2-022 (AID 987).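 For viability change, negative = cytotoxic: 0% = DMSO alone and full effect = tetraoctylammonium bromide at 92 µM.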 Note: nearly all actives have a fitted effect of over 55% in size. Note: potency is the fitted concentration of half-maximal effect. The method, boiled down: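 Cells were seeded at 2500 per well, rested 5 hr at 37 C, and treated with titrated compounds for 24 hr at 37 C. Cellular ATP was then quantified by luciferase luminescence, and AC50 values were derived from Hill-modelled concentration-response curves.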
In experiment [14] the target is Vitamin D3 receptor (Homo sapiens) (UniProt P11473). Kind of experiment: qHTS assay for small molecule agonists of vitamin D receptor signaling (AID 588543; calls by dose curve;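 note: 0% = DMSO basal and 100% = reference agonist control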). The method, boiled down: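 qHTS in agonist mode: compound titrations stimulate a VDR-driven β-lactamase reporter in HEK293T cells over 16 h at 37 °C. Response normalized to 50 nM 1α,25-dihydroxyvitamin D3 = 100%, DMSO = 0%; Hill fitting gives EC50 and maximal response.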
Sequence of Vitamin D3 receptor (Homo sapiens) (P11473 whole entry, looked up): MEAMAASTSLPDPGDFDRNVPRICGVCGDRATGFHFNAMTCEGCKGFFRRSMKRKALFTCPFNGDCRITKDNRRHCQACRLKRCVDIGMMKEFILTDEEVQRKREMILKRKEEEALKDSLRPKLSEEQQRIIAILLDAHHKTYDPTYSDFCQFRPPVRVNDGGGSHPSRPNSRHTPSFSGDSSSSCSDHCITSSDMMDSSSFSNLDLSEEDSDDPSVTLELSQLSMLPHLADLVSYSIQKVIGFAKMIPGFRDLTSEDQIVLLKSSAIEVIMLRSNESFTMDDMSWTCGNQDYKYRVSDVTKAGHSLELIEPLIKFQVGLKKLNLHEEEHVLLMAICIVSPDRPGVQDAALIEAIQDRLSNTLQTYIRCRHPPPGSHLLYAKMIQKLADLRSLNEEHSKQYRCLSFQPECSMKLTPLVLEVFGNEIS

Experiment [15] can be described thus: qHTS assay for small molecule agonists of retinoid X receptor alpha signaling (AID 588544). Particulars: HEK293T RXRa-UAS-bla, beta-lactamase reporter, 18 h; 530 nm emission. For orientation: Quantitative high-throughput screening tests each substance at several concentrations.
The target of experiment [16] is Thyroid hormone receptor beta (Homo sapiens) (UniProt P10828). Kind of experiment: qHTS assay for small molecule antagonists of thyroid hormone receptor beta signaling (AID 588547; active = well fitted inhibition curve with a large enough effect in the signal ratio, with a control signal flat, not every such curve was filed as active; the % refers to the signal ratio;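 note: cells stimulated with 0.4 nM T3 agonist during compound exposure; % is set by controls: 0 for no effect and ±100 for the full control effect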). Particulars: TR-UAS-bla HEK293, beta-lactamase ratio, antagonist mode, 18 h. The method in brief:
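TR-UAS-bla GripTite HEK293 cells in 2% charcoal/dextran FBS medium; compounds 0.59 nM to 92 uM with T3 at 0.4nM final, 18 h at 37 C. Beta-lactamase read by CCF4 fluorescence (460/530 nm); Hill fits gave IC50 and efficacy.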

A short description of experiment [17]: qHTS assay for small molecule disruptors of the mitochondrial membrane potential - 1 hr assay (AID 651754; calls by dose curve; note: % is set by controls: 0 for no effect and ±100 for the full control effect; nearly all actives have a fitted effect of over 35% in size). The method in brief: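 Loss of mitochondrial potential shifts the cationic dye from red mitochondrial aggregates to green cytoplasmic monomers. Cells (HepG2) are treated with compound for 1 hr before a 30 min dye incubation at 37C.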
Experiment [18] has as its target Tumor necrosis factor (Homo sapiens) (UniProt P01375). Kind of experiment: qHTS assay to identify small molecules that stimulate Tumor Necrosis Factor-alpha (TNF-alpha) secretion (AID 651757; active = well fitted curve in the direction sought with a large enough effect in the signal ratio; the % refers to the signal ratio; note: 0% is about no effect). The method, boiled down:
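Human monocytic THP-1 cells are plated, treated with compound and held at 37 C for 17 hrs. Labeled anti-TNF-alpha antibody mixture is then added; after 3 hr at room temperature, TR-FRET signal reports secreted TNF-alpha.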

Experiment [19] in a line: Cell Viability - LYMP2-001 (AID 921). Note: nearly all actives have a fitted effect of over 70% in size. Note: potency is the fitted concentration of half-maximal effect. The method in brief: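 qHTS, 1536-well; lymphoblastoid cells, 24 hr compound, 37 C; ATP by CellTiter-Glo, 30 min RT; luminescence; Hill-fit AC50.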
A short description of experiment [20]: MultiTox-Fluor Cytotoxicity Assay - LYMP1-002 - Live Cells (AID 955).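 Note: cells exposed to compound for 16 hours; % is set by controls: 0 for no effect and ±100 for the full control effect.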 The method, boiled down: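 Cells were seeded at 2500 per well and incubated 5 hr. Compounds were then added for 16 hr at 37 C, followed by MultiTox-Fluor reagent for 60 min at room temperature and fluorescence reading of viable-cell protease signal.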

Several values for one entry are separate records, joined by “and”; a condition that tells them apart may be missing. Equal values may be shown once. Results filed as inconclusive are left out. Activity calls are given as the source filed them. Unless noted, calls come from the whole dose curve; as a rule, active = well fitted curve in the direction sought with a large enough effect; inconclusive = small, poorly fitted or top-dose-only effect, or another doubt; inactive = no such curve, though single readings can be large; an effect the other way counts as inactive or inconclusive.

Sequence of Thyroid hormone receptor beta (Homo sapiens) (P10828 whole entry, looked up): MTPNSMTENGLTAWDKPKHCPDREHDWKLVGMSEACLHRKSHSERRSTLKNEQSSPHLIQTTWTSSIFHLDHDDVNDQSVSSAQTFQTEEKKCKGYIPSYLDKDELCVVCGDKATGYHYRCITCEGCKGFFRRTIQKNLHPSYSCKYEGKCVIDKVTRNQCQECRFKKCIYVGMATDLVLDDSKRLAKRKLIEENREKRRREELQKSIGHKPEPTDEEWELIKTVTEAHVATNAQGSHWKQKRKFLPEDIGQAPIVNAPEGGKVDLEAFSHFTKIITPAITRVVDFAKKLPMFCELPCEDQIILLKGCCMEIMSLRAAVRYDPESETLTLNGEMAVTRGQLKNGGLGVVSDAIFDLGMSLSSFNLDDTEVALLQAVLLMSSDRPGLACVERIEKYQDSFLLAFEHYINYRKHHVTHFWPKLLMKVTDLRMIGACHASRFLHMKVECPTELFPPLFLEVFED
Sequence of Tumor necrosis factor (Homo sapiens) (P01375 whole entry, looked up): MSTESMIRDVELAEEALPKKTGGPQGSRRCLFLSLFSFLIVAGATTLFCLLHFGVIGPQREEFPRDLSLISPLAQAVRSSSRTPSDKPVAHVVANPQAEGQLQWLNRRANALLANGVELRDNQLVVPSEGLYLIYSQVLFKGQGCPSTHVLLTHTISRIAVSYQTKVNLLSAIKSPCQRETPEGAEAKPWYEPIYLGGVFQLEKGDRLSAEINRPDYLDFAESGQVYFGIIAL

Regarding `CC(C)(Cl)Cl`, the Potency entry in [1], in experiment [2], in experiment [5], in [6], in experiment [7] and in experiment [8] was “inactive” each time. In addition, the Potency result in experiment [9], in experiment [10], in experiment [11], in experiment [12], in [13] and in experiment [17] was “inactive” each time. The molecule was called inactive in experiment [3], in experiment [14] and in [18]. Further, the caspase-3 activation in experiment [4] is 0.825% (inactive). For the same molecule, the max response in [15] was -10.7%. Besides, the activity change % (negative = inhibition) in experiment [16] is -3.24% (inactive).

In the case of `O=C(O)c1cc(Cl)ccc1Cl`, the Potency entry in experiment [1], in experiment [2], in [19], in experiment [5], in experiment [6] and in experiment [7] was “inactive” throughout. In addition, the Potency result in experiment [8], in [9], in experiment [10], in [11], in experiment [12] and in [13] was “inactive” throughout. Further, the Potency result in [17] is “inactive”. Also, in experiment [4], the caspase-3 activation is -1.49% (inactive). Further, the result in [20], in [14] and in [18] was inactive. Further, in experiment [15], the max response is -6.74%. The activity change % (negative = inhibition) in experiment [16] was 12.5% (inactive).

For `CC(C)C#N`, the Potency entry in [1], in experiment [2], in [19], in experiment [5], in experiment [6] and in experiment [7] was “inactive” each time. Moreover, the Potency entry in experiment [8], in [9], in experiment [10], in [11], in [12] and in experiment [13] was “inactive” each time. Besides, in [17], the Potency result was “inactive”. For the same molecule, the outcome in experiment [3], in experiment [20] and in experiment [18] was inactive. Besides, in experiment [4], the caspase-3 activation was 1.03% (inactive). The max response in experiment [15] is -7.08%. The activity change % (negative = inhibition) in experiment [16] was -3.27% (inactive).

In the case of `Nc1ccc(Cc2ccc(N)c(Cl)c2)cc1Cl`, the Potency result in experiment [2], in experiment [19], in experiment [5], in experiment [6], in experiment [7] and in experiment [8] was “inactive” each time. For the same molecule, the Potency entry in [9], in experiment [10], in experiment [11], in experiment [12], in experiment [13] and in experiment [17] was “inactive” throughout. In addition, the outcome in experiment [3], in experiment [20], in experiment [14] and in experiment [18] was inactive. Also, the caspase-3 activation in experiment [4] is 1.19% (inactive).

With `O=[N+]([O-])CCO`, the Potency entry in experiment [2], in experiment [19], in [5], in experiment [6], in experiment [7] and in experiment [8] was “inactive” each time. For the same molecule, the Potency entry in [9], in [10], in experiment [11], in experiment [12] and in experiment [13] was “inactive” in each case. Moreover, the outcome in experiment [3], in [20] and in experiment [18] was inactive. Moreover, in experiment [4], the caspase-3 activation is 0.0344% (inactive). The max response in experiment [15] was 10.9%. The activity change % (negative = inhibition) in [16] is 2.47% (inactive).

For the molecule `N#C/C=C/C#N`, the Potency entry in [1], in experiment [5] and in [17] was “inactive” in each case. The Potency in experiment [2] was 15.8 µM (active); in experiment [19], 31.6 µM (active); in experiment [6], 39.8 µM (active); in experiment [7], 31.6 µM (active); in experiment [9], 39.8 µM (active); in experiment [10], 31.6 µM (active). Besides, the Potency is 39.8 µM (active) in experiment [11], 31.6 µM (active) in [12] and 15.8 µM (active) in [13]. Also, the call in experiment [3], in experiment [14] and in experiment [18] was inactive. Moreover, the caspase-3 activation in experiment [4] is -2.32% (inactive). The activity change % (negative = inhibition) in experiment [16] is -13.1% (inactive).

For the molecule `Nc1ccc([N+](=O)[O-])cc1N`, the Potency result in [1], in experiment [19], in experiment [6], in experiment [7], in experiment [8] and in experiment [9] was “inactive” in each case. Besides, the Potency entry in experiment [11], in experiment [12] and in experiment [13] was “inactive” in each case. Also, the result in [3], in [20] and in experiment [14] was inactive. For the same molecule, in experiment [4], the caspase-3 activation was 0.611% (inactive). In addition, in [15], the max response is -12.1%. The activity change % (negative = inhibition) in experiment [16] was 8.39% (inactive) and -11.3% (inactive).

Turning to `C=CCBr`, the Potency result in experiment [1], in [2], in experiment [19], in experiment [5], in [6] and in experiment [7] was “inactive” each time. For the same molecule, the Potency entry in [8], in experiment [9], in experiment [10], in experiment [11], in experiment [12] and in [13] was “inactive” throughout. The Potency result in experiment [17] was “inactive”. In addition, the molecule was called inactive in [3], in [20], in experiment [14] and in [18]. Besides, the max response in experiment [15] was -11.7%. Also, the activity change % (negative = inhibition) in [16] was -19.2% (inactive).

For `Brc1cccc(-c2ccccc2)c1`, the Potency result in experiment [1], in experiment [2], in [19], in [5], in experiment [6] and in experiment [7] was “inactive” in each case. Besides, the Potency entry in experiment [8], in experiment [9], in [10], in experiment [11], in experiment [12] and in experiment [13] was “inactive” throughout. Further, the Potency entry in [17] was “inactive”. Further, the molecule was classed as inactive in [3], in experiment [20], in [14] and in [18]. Moreover, in experiment [4], the caspase-3 activation was -1.08% (inactive). In experiment [15], the max response is -12%. Further, the activity change % (negative = inhibition) in experiment [16] is 0.106% (inactive).

Source of the values: PubChem BioAssay (NCATS).
